Reference: PubChem BioAssay AID743172 (National Center for Advancing Translational Sciences (NCATS), 2013)
Results filed as inconclusive are left out. Activity calls are given as the source filed them. Calls come from the whole dose curve; as a rule, active = well fitted activation curve with a large enough effect; inconclusive = small, poorly fitted or top-dose-only effect; inactive = no such curve, though single readings can be large or run the other way.

test: Extended Characterization of HPGD Inhibitors: PGE2 Assay in LNCaP Cells; conditions: PGE2 HTRF level, 16 h
Text: The central role of HPGD is to inactivate prostaglandins such as prostaglandin E2 (PGE2) or prostaglandin D2 (PGD2). These prostaglandins are involved in a number of processes, including inflammation, differentiation, and cellular signaling, which makes HPGD an important target for pharmacological intervention. A number of prostaglandins of particular biological interest have been identified as substrates of HPGD. […] Over-production of PGE2 has been reported to promote tumor-associated neovascularization, cell proliferation, and tumor growth. […] In this orthogonal assay, we set out to measure if compounds were able to increase PGE2 production NIH Chemical Genomics Center [NCGC] NIH Molecular Libraries Probe Centers Network [MLPCN] MLPCN Grant: MH084681 Assay Submitter (PI): Structural Genomics Consortium
A549 cells, LNCaP cells or media were dispensed in 384-well plates (ProxiPlate-384 Plus, PerkinElmer, Shelton, CT) at 5,000 cells/9.9 uL/well using a CappAero384 multichannel pipette (Odense, Denmark). Separately on the plate, 10 uL of PGE2 calibration standards at a starting assay concentration of 5,000 pg/mL (1:2 dilution, 12-points, n = 1, prepared in media, Cisbio, Bedford, MA) were dispensed. Compounds (100 nL, final concentration range from 41.9 nM to 100 uM) were transferred using an ATS Acoustic Liquid Dispenser (EDC Biosystems, Fremont, CA). After being mixed using an automated liquid handler (CyBio, Jena, Germany), samples were incubated (37 deg C, 5% CO2, under a humidified atmosphere) for 16 hours. PGE2 labeled conjugates were added to each well, first 5 uL of PGE2-d2, followed by 5 uL of anti-PGE2-cryptate, centrifuged (1,500 rpm, 15 sec) and incubated (RT, protected from light) for 5 hours. Time-resolved fluorescence intensity (320 nm excitation, 615 and 665 nm emission) was measured using an Envision plate reader (PerkinElmer). Data was expressed as the ratio of 665 nm/615 nm emissions. Concentration (pg/mL) of samples were calculated from a 4-parameter logistic calibration curves of the PGE2 standards.

| SMILES | Potency |
| --- | --- |
| Cc1cc(-c2nnc3n2CCCCC3)c(C)n1-c1ccc(C(C)(C)C)cc1 | 2.22 µM (active) |
| Cc1cc(-c2nnc3n2CCCCC3)c(C)n1-c1cccnc1 | 4.43 µM (active) |
| COc1ccc(-n2c(C)cc(-c3nnc4n3CCCCC4)c2C)cc1 | 2.8 µM (active) |
| Cc1cc(-c2nnc3n2CCCCC3)c(C)n1-c1ccc(Cl)cc1 | 2.22 µM (active) |
